Here are results for 39 molecules from PubChem BioAssay (NCI).

This is part of a sample that, as a whole, favours compounds with a hit. Of some 83,000 tested, about 20% had one in any assay.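 Percent growth is the endpoint: 0 to 100 indicates growth inhibition (40 means 60% inhibition), 0 means no net growth, and negative values indicate cell death.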 Active and inactive are the calls of the source. Rule for the calls: active = growth percent below 10; inactive = the rest.

One experiment relates to DU-145 prostate. Briefly: NCI-60 one-dose screen, 48 h (100 = growth as untreated, 0 = no growth, -100 = all killed). The settings on record: 10 µM unless noted.
For the molecule `CN1CCN(CCCOc2cccc3nc(Nc4ccc(Cl)c(C(F)(F)F)c4)ccc23)CC1`, the growth is 4.82% (active).

For the molecule `C#Cc1cccc(Nc2ncnc3cc(OC)c(OCCCCCCC(=O)NO)cc23)c1`, the growth is 0.81% (active). On the same count and under the same terms, for `Cc1ccc(-n2nc(C(C)(C)C)cc2NC(=O)NCc2cc(F)ccc2Oc2ccc3c(cnn3CCO)c2)cc1` the value was 42.4% (inactive); for `Cn1ccnc1C(=O)/C=C/c1ccc(CC(=O)Nc2ccc(Br)cc2)cc1`, 3.61% (active). The same measure, in the same setting: for `Cc1[nH]n(C(N)=S)c(=O)c1N=Nc1ccc(S(=O)(=O)Nc2ccncn2)cc1` the value was 83.7% (inactive).

Turning to `Cc1[nH]c(/C=C2\C(=O)Nc3ccc(F)cc32)c(C)c1C(=O)NC[C@H](O)CN1CCOCC1`, the growth is 31.3% (inactive). On the same count and under the same terms, in the case of `Cn1ncc(Cl)c1-c1cc(C(=O)N[C@H](CN)Cc2cccc(F)c2)sc1Cl` it was 44.4% (inactive); in that of `Cn1cc(-c2ncnc3ccc(-c4cnc(Cl)c(NS(C)(=O)=O)c4)cc23)c2ccccc21`, 25.2% (inactive); in that of `O=[N+]([O-])c1cc(Br)cc2c1[nH]c1ccc(Br)cc12`, 77.1% (inactive). Same read-out and setting: for `COc1ccc2c(OCc3nnc4ccc(-c5ccccc5)nn34)ccnc2c1` the value was 109% [2.5 µM] (inactive); for `CC(=O)O[C@]1(C)C[C@H](O)[C@]2(O)C=CO[C@H](O[C@@H]3O[C@H](CO)[C@@H](O)[C@H](O)[C@H]3O)[C@@H]21`, 102% (inactive).

On to `COc1cc2cc(NCc3ccc(F)cc3)nc(C)c2cc1OC`, for which the growth is 58.1% (inactive). Same read-out and setting: for `O=C(Nc1nc2cccc(-c3ccc(CN4CCS(=O)(=O)CC4)cc3)n2n1)C1CC1` the value was 35.4% (inactive); for `N#Cc1c(-c2ccc(Cl)cc2)csc1NC(=O)Nc1cccc(C(F)(F)F)c1`, 16.9% (inactive). Same read-out and setting: in the case of `O=C(c1ccc(/C=C/c2n[nH]c3ccccc23)cc1)N1CCNCC1` it was 39.6% (inactive); in that of `Cc1cnc(Nc2ccc(OCCN3CCCC3)cc2)nc1Nc1cccc(S(=O)(=O)NC(C)(C)C)c1`, 17.6% (inactive). On the same count and under the same terms, in the case of `CO[C@H]1C[C@@H]2CC[C@@H](C)[C@@](O)(O2)C(=O)C(=O)N2CCCC[C@H]2C(=O)O[C@H]([C@H](C)C[C@@H]2CC[C@@H](OCCO)[C@H](OC)C2)CC(=O)[C@H](C)/C=C(\C)[C@@H](O)[C@H](OC)C(=O)[C@H](C)C[C@H](C)\C=C/C=C/C=C/1C` it was 50.8% (inactive); in that of `COc1cc(F)c(F)c(Nc2ccc(I)cc2F)c1NS(=O)(=O)C1(C[C@H](O)CO)CC1`, 51.2% (inactive).

As for `Nc1ccc(S(=O)(=O)O)c2cc(S(=O)(=O)O)cc(O)c12`, the growth was 105% (inactive). In the case of `COc1cc2ncnc(Nc3ccc(F)c(Cl)c3)c2cc1NC(=O)/C=C/CN1CCCCC1`, the growth is -42.7% (active). On the same count and under the same terms, for `COc1ccc(C(=O)N2c3ccccc3Sc3ccccc32)c(F)c1` the value was 5.05% (active); for `O=S1(=O)OC(c2ccc(O)c(Cl)c2)(c2ccc(O)c(Cl)c2)c2ccccc21`, 103% (inactive). Take `C[C@H](NC(=O)c1c(N)nn2cccnc12)c1cc2cccc(C#Cc3cnn(C)c3)c2c(=O)n1-c1ccccc1`: the growth was 34.6% (inactive). On the same count and under the same terms, in the case of `Cc1cc(O)cc(-c2c(-c3ccnc(-c4cccnc4)c3)cnn2C)c1` it was 70.4% (inactive); in that of `CN1CCN(CCOc2cc(OC3CCOCC3)c3c(Nc4c(Cl)ccc5c4OCO5)ncnc3c2)CC1`, 43.8% (inactive).

The subject of a further experiment is K-562 leukemia. The description is as above. The settings on record: 10 µM unless noted.
For `CC(C)(C)c1ccc(Cn2cc(CSc3nc4ccccc4s3)nn2)cc1`, the growth was 95.6% (inactive). The same measure, in the same setting: for `CCN1CCN(Cc2ccc(Cc3ncc(F)c(-c4cc(F)c5nc(C)n(C(C)C)c5c4)n3)nc2)CC1` the value was -29.2% (active). As to `CC(=O)NCC(=O)N1[C@@H]2CC[C@H]1c1ccc(Nc3ncc(C(F)(F)F)c(NC4CCC4)n3)cc12`, the growth is 44.8% [2.5 µM] (inactive). With `O=C(NOCCO)c1cc(CN2OCCCC2=O)c(F)c(F)c1Nc1ccc(I)cc1F`, the growth was 31.2% (inactive). On the same count and under the same terms, for `CC(C)CC(=O)Nc1n[nH]c2c1CN(C(=O)C1CCN(C)CC1)C2(C)C` the value was 11.1% (inactive). Same read-out and setting: for `Cc1ccc(N)cc1CN1C(=O)c2ccccc2C1=O` the value was 105% (inactive). Still for that read-out and setting: in the case of `COCc1c(-c2ccc(NC(=O)Nc3cc(C(F)(F)F)ccc3F)c(F)c2)c2c(N)ncnn2c1CN1CCOCC1` it was 1.74% (active); in that of `O=C(CNc1nc2ccccc2s1)Nc1ccc(-c2nc3ccccc3s2)cc1`, 95.1% (inactive); in that of `N#CC[C@H](C1CCCC1)n1cc(-c2ncnc3[nH]ccc23)cn1`, 70.4% (inactive). In the case of `C=CC(=O)Nc1cc2c(Nc3ccc(F)c(Cl)c3)ncnc2cc1C#CC(C)(C)N1CCN(C)CC1`, the growth is -30.7% (active). Same read-out and setting: for `CC(=O)C1=C(C)NC(SCc2nnc(-c3ccc(C)cc3)o2)=NC1c1ccc(F)cc1` (centres undefined) the value was 100% (inactive).

For the molecule `CNC(=O)c1ccc(Nc2ncc(C(F)(F)F)c(NCc3nccnc3N(C)S(C)(=O)=O)n2)cc1`, the growth was 10.6% (inactive). Consider `C/C=C/C=N/NC(=S)Nc1ccccc1`, for which the growth was 88.9% (inactive). Still for that read-out and setting: in the case of `COc1cc(N2CCC(N(C)C)CC2)ccc1Nc1ncc(Cl)c(Nc2ccccc2P(C)(C)=O)n1` it was 12.5% (inactive); in that of `CN1CCN(CCCOc2cccc3nc(Nc4ccc(Cl)c(C(F)(F)F)c4)ccc23)CC1`, -41.3% (active); in that of `C#Cc1cccc(Nc2ncnc3cc(OC)c(OCCCCCCC(=O)NO)cc23)c1`, 5.48% (active).

As to `Cc1ccc(-n2nc(C(C)(C)C)cc2NC(=O)NCc2cc(F)ccc2Oc2ccc3c(cnn3CCO)c2)cc1`, the growth was 3.71% (active).

As for `Cn1ccnc1C(=O)/C=C/c1ccc(CC(=O)Nc2ccc(Br)cc2)cc1`, the growth was 6.58% (active). For `Cc1[nH]n(C(N)=S)c(=O)c1N=Nc1ccc(S(=O)(=O)Nc2ccncn2)cc1`, the growth is 103% (inactive). The same measure, in the same setting: in the case of `Cc1[nH]c(/C=C2\C(=O)Nc3ccc(F)cc32)c(C)c1C(=O)NC[C@H](O)CN1CCOCC1` it was 24% (inactive); in that of `Cn1ncc(Cl)c1-c1cc(C(=O)N[C@H](CN)Cc2cccc(F)c2)sc1Cl`, -21.1% (active); in that of `Cn1cc(-c2ncnc3ccc(-c4cnc(Cl)c(NS(C)(=O)=O)c4)cc23)c2ccccc21`, 48.4% (inactive). In the case of `O=[N+]([O-])c1cc(Br)cc2c1[nH]c1ccc(Br)cc12`, the growth was 55.5% (inactive). Still for that read-out and setting: in the case of `COc1ccc2c(OCc3nnc4ccc(-c5ccccc5)nn34)ccnc2c1` it was 93.1% [2.5 µM] (inactive). Consider `CC(=O)O[C@]1(C)C[C@H](O)[C@]2(O)C=CO[C@H](O[C@@H]3O[C@H](CO)[C@@H](O)[C@H](O)[C@H]3O)[C@@H]21`, for which the growth was 97.3% (inactive). On the same count and under the same terms, for `COc1cc2cc(NCc3ccc(F)cc3)nc(C)c2cc1OC` the value was 11.7% (inactive). Still for that read-out and setting: in the case of `O=C(Nc1nc2cccc(-c3ccc(CN4CCS(=O)(=O)CC4)cc3)n2n1)C1CC1` it was 36.5% (inactive); in that of `N#Cc1c(-c2ccc(Cl)cc2)csc1NC(=O)Nc1cccc(C(F)(F)F)c1`, 9.25% (active). Same read-out and setting: in the case of `O=C(c1ccc(/C=C/c2n[nH]c3ccccc23)cc1)N1CCNCC1` it was 12.4% (inactive); in that of `Cc1cnc(Nc2ccc(OCCN3CCCC3)cc2)nc1Nc1cccc(S(=O)(=O)NC(C)(C)C)c1`, 1.89% (active). For `CO[C@H]1C[C@@H]2CC[C@@H](C)[C@@](O)(O2)C(=O)C(=O)N2CCCC[C@H]2C(=O)O[C@H]([C@H](C)C[C@@H]2CC[C@@H](OCCO)[C@H](OC)C2)CC(=O)[C@H](C)/C=C(\C)[C@@H](O)[C@H](OC)C(=O)[C@H](C)C[C@H](C)\C=C/C=C/C=C/1C`, the growth was 42.9% (inactive). On the same count and under the same terms, for `COc1cc(F)c(F)c(Nc2ccc(I)cc2F)c1NS(=O)(=O)C1(C[C@H](O)CO)CC1` the value was 21.9% (inactive). The same measure, in the same setting: for `Nc1ccc(S(=O)(=O)O)c2cc(S(=O)(=O)O)cc(O)c12` the value was 117% (inactive); for `COc1cc2ncnc(Nc3ccc(F)c(Cl)c3)c2cc1NC(=O)/C=C/CN1CCCCC1`, -28.5% (active); for `COc1ccc(C(=O)N2c3ccccc3Sc3ccccc32)c(F)c1`, 12.7% (inactive). On the same count and under the same terms, for `O=S1(=O)OC(c2ccc(O)c(Cl)c2)(c2ccc(O)c(Cl)c2)c2ccccc21` the value was 113% (inactive); for `C[C@H](NC(=O)c1c(N)nn2cccnc12)c1cc2cccc(C#Cc3cnn(C)c3)c2c(=O)n1-c1ccccc1`, 17.4% (inactive); for `Cc1cc(O)cc(-c2c(-c3ccnc(-c4cccnc4)c3)cnn2C)c1`, 57.8% (inactive). Consider `CN1CCN(CCOc2cc(OC3CCOCC3)c3c(Nc4c(Cl)ccc5c4OCO5)ncnc3c2)CC1`, for which the growth was 5.29% (active).
